Source: PubChem BioAssay (several laboratories)
Sampled rows, rich in hits. Any-hit rate of the full collection: about 1.6%.
STAT3 inh-1: inhibitors of IL-6 induced STAT3 signaling | inhibition, % at 5.5 µM | hit rate 0.89% among 190,000 | U3A cells, IL-6 STAT3-luciferase reporter, luminescence; host cell line lacks STAT1;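 active means inhibition above the mean inhibition across all screened compounds plus 3 SD, cut at about 44% in these data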
PPC-1+TRAIL kill: compounds killing PPC-1 cancer cells with TRAIL present (potentiator screen, no TRAIL-free arm); PPC-1 cells + TRAIL, ATPLite viability luminescence; cell killing (% activity), % at 4 µM or 5 µM; hit rate 0.41% among 220,000; AID 1443;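 active means cell killing above 50% in the first pass at 4 µM, then a duplicate retest at 5 µM averaging 50% or more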
STAT1 inh: inhibitors of IFN-gamma induced STAT1 signaling; hit rate 0.35% among 200,000; NIH 3T3 STAT1-luciferase reporter, luminescence; AID 920; inhibition, % at 5.5 µM;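 active means inhibition above a set limit, the mean inhibition across all tested compounds plus 3 SD, cut at about 34% in these data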
C8 TRAIL sens: caspase-8 TRAIL sensitization | NB7+C8 cells + TRAIL, ATPlite viability luminescence | inhibition (viability loss, TRAIL sensitization), % at 10 µM | hit rate 1% among 360,000 | AID 624354;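 active means compounds causing at least 50% loss of cell viability in the single-dose screen, relative to plate controls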
Platelet DG rel: modulates dense granule release in human platelets. human platelet-rich plasma, SFLLRN dense granule ATP release, luminescence. inhibition, %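 (compounds screened at 7.5 µM in platelet-rich plasma)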. hit rate 0.22% among 300,000;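 active means mean replicate score, as percent of positive control, at or above 50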
STAT3 inh-2: confirmation of STAT3 signaling inhibitors. shares compounds with STAT3 inh-1. U3A cells, IL-6 STAT3 luciferase reporter, luminescence; cell line lacks STAT1. inhibition, % at 5.7 µM. hit rate 45% among 1,200;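 active means inhibition above the hit cutoff computed for the primary STAT3 screen, cut at about 44% in these data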
NFkB inh STAT3ct: NF-kappaB inhibition in STAT3 inhibitor counter-screen | shares compounds with STAT3 inh-1 | inhibition, % at 5.7 µM | HEK293T NF-kB luciferase reporter, TNF-alpha induced | hit rate 36% among 1,200 | AID 1308;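 active means inhibition above the mean of solvent-only control wells plus 3 SD, cutoff set per campaign, cut at about 13% in these data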
STAT1 inh 2: inhibits STAT1, counter-screen to STAT3 inhibitors. hit rate 27% among 1,200. inhibition, % at 5.7 µM. shares compounds with STAT3 inh-1. NIH 3T3 STAT1-luciferase reporter, IFN-gamma induced, luminescence. AID 1317;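 active means inhibition above the mean plus 3 SD of solvent-only control wells, limit set per screening run, cut at about 16% in these data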
Numbers stand for hits.

`CCN(CC(=O)N1CCOCC1)S(=O)(=O)c1ccc2ccccc2c1` gave C8 TRAIL sens inactive and Platelet DG rel inactive.
CCN1/C(=C/c2ccc3cc(C)ccc3[n+]2CC)Sc2ccccc21 was read as STAT3 inh-1 91, PPC-1+TRAIL kill 66, STAT1 inh inactive, C8 TRAIL sens inactive, Platelet DG rel inactive, STAT3 inh-2 88, NFkB inh STAT3ct 37 and STAT1 inh 2 21.
CCN(CC)c1ccc(/C=C/c2nc3ccccc3s2)cc1 was read as STAT3 inh-1 66, PPC-1+TRAIL kill inactive, STAT1 inh inactive, Platelet DG rel inactive, STAT3 inh-2 inactive, NFkB inh STAT3ct inactive and STAT1 inh 2 inactive.
Screening Fc1ccc(-c2nc3c4ccccc4ccn3c2Cc2ccsc2)cc1 returned C8 TRAIL sens inactive.
`CCOC(=O)c1ccc(NC(=O)Cn2ncc(Cl)c(Cl)c2=O)cc1` gave STAT3 inh-1 inactive, PPC-1+TRAIL kill inactive, STAT1 inh inactive, C8 TRAIL sens inactive and Platelet DG rel inactive.
`COc1cccc(NC(=O)Nc2ccc3nc(C)c(C)nc3c2)c1` gave C8 TRAIL sens inactive and Platelet DG rel inactive.
Screening COc1cccc(CC(=O)n2nc(N)c3cc4ccc(OC)cc4nc32)c1 returned STAT3 inh-1 46, PPC-1+TRAIL kill inactive, STAT1 inh inactive, C8 TRAIL sens inactive, Platelet DG rel inactive, STAT3 inh-2 inactive, NFkB inh STAT3ct inactive and STAT1 inh 2 inactive.
`CCc1ccc(NC(=O)c2cc(C)on2)cc1` gave STAT3 inh-1 49, PPC-1+TRAIL kill inactive, STAT1 inh inactive, C8 TRAIL sens inactive, Platelet DG rel inactive, STAT3 inh-2 inactive, NFkB inh STAT3ct inactive and STAT1 inh 2 inactive.
Screening COc1ccccc1-c1cc(C(F)(F)F)nc(S(=O)(=O)CCCC(=O)NCc2ccc(F)cc2)n1 returned STAT3 inh-1 inactive, PPC-1+TRAIL kill inactive, STAT1 inh inactive, C8 TRAIL sens inactive and Platelet DG rel inactive.
Cc1nc2ccc(NC(=O)c3cccs3)cc2c(=O)n1Cc1ccc(Cl)cc1 was read as STAT3 inh-1 51, PPC-1+TRAIL kill inactive, STAT1 inh inactive, C8 TRAIL sens inactive, Platelet DG rel inactive, STAT3 inh-2 inactive, NFkB inh STAT3ct inactive and STAT1 inh 2 inactive.
Screening COc1ccc(OCCN2C(=O)c3cccc(N)c3C2=O)cc1 returned C8 TRAIL sens inactive and Platelet DG rel inactive.
`COc1ccc(CC(=O)Nc2cccc(SC)c2)cc1OC` gave STAT3 inh-1 47, PPC-1+TRAIL kill inactive, STAT1 inh inactive, C8 TRAIL sens inactive, Platelet DG rel inactive, STAT3 inh-2 44, NFkB inh STAT3ct inactive and STAT1 inh 2 inactive.
Screening O=C(CCl)N(c1ccccc1)c1c[nH]c2ccccc12 returned STAT3 inh-1 45, PPC-1+TRAIL kill inactive, STAT1 inh inactive, C8 TRAIL sens 98, Platelet DG rel inactive, STAT3 inh-2 inactive, NFkB inh STAT3ct 19 and STAT1 inh 2 28.
`COc1cccc(S(=O)(=O)N(C)C[C@H]2OCc3cnnn3CCCC(=O)N([C@H](C)CO)C[C@H]2C)c1` gave C8 TRAIL sens inactive.
COc1ccccc1NC(=O)N(C)C[C@@H]1OCc2cnnn2CCCC(=O)N([C@H](C)CO)C[C@H]1C was read as C8 TRAIL sens inactive.
For COC(=O)[C@]12CCCCC=C1N(Cc1ccc(Cl)cc1Cl)C(=O)[C@H](CC(=O)N1CCN(C(=O)C3CC3)CC1)C2 the results were C8 TRAIL sens inactive.
Screening COc1ccc(CC(=O)Nc2cccc(S(=O)(=O)N3CCCCCC3)c2)cc1OC returned STAT3 inh-1 74, PPC-1+TRAIL kill inactive, STAT1 inh inactive, C8 TRAIL sens inactive, Platelet DG rel inactive, STAT3 inh-2 75, NFkB inh STAT3ct 27 and STAT1 inh 2 19.
Screening C=CC[n+]1c(-c2ccc(C)cc2)csc1Nc1ccc(NC(C)=O)cc1 returned STAT3 inh-1 63, PPC-1+TRAIL kill inactive, STAT1 inh inactive, C8 TRAIL sens inactive, Platelet DG rel inactive, STAT3 inh-2 52, NFkB inh STAT3ct 18 and STAT1 inh 2 inactive.
